Measured values taken from PubChem BioAssay (NCATS).
Inconclusive results are not listed. The source made the active and inactive calls. Unless noted, the call rests on the fitted dose curve.

Legend:
[1] = target: Lysosomal acid glucosylceramidase (Homo sapiens) (UniProt P04062); experiment: Glucocerebrosidase-p2 (AID 348; in the data active means potency below about 10 µM; further: potency means the concentration at half of the fitted maximal effect); conditions: purified GBA, blue fluorogenic substrate, 40 min
Lysosomal acid glucosylceramidase (Homo sapiens), sequence (P04062 whole entry, looked up): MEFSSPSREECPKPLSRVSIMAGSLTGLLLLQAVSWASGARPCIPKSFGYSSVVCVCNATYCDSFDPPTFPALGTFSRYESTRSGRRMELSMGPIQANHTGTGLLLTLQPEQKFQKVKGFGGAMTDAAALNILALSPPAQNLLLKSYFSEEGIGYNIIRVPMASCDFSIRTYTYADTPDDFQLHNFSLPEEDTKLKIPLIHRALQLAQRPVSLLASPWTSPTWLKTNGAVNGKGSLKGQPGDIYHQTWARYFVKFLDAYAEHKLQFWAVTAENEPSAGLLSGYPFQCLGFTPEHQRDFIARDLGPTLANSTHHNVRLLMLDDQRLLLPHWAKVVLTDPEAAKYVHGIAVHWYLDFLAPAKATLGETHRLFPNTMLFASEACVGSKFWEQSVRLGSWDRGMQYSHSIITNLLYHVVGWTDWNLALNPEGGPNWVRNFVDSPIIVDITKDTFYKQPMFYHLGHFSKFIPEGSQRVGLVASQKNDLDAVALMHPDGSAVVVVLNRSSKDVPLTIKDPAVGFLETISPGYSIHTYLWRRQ
Procedure, shortened: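 Normal human glucocerebrosidase (0.2 nM) with blue fluorogenic substrate (80 uM final) in citrate/phosphate pH 5.9 with 10mM sodium taurocholate, 0.01% tween-20; 40 min RT, NaOH/glycine stop; fluorescence Ex 365/Em 440; AC50 from a titration from 0.6 nM upwards.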

[2] = AP1 Signaling Pathway (AID 357; active means well fitted curve in either direction with a large enough effect, not every such curve was filed as active; further: on the % scale 0 is the no-effect control and ±100 the full control effect); conditions: ME-180 AP-1-bla reporter, EGF-induced, beta-lactamase ratio, 5 h; at 7.69 µM (top of the series) unless noted
Procedure, shortened: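 AP-1-bla ME-180 cells with beta-lactamase reporter under AP-1 response element, stimulated with EC50 EGF; compounds titrated, 5 hours at 37 degrees Celsius. CCF4 read at 460/530 nm ratio; positive and negative modulators judged by AC50.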

[3] = target: Cytochrome P450 1A2 (Homo sapiens) (UniProt P05177); experiment: p450-cyp1a2 (AID 410); conditions: recombinant CYP1A2, luciferin-ME demethylation, luminescence; series mostly up to 57 µM; further: potency means the concentration at half of the fitted maximal effect;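 on activity change, negative = inhibition: -100% = full effect of reference inhibitor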
Cytochrome P450 1A2 (Homo sapiens), sequence (P05177 whole entry, looked up): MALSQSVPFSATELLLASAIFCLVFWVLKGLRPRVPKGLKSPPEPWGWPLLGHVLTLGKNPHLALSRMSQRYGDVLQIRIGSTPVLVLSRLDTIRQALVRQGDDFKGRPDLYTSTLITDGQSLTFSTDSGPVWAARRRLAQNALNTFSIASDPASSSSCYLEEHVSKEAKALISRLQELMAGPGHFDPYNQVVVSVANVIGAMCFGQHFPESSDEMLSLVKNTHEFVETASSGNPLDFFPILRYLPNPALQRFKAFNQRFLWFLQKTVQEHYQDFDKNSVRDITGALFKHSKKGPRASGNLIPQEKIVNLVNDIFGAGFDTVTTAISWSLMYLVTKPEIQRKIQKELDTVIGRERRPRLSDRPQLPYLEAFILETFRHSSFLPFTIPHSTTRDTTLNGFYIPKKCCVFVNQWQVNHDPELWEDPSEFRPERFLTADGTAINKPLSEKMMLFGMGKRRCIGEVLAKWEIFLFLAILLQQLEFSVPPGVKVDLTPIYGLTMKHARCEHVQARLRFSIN
Procedure, shortened: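 O-Demethylation of luciferin 6' methyl ether by human CYP1A2 is monitored as luciferase luminescence. Substrate sits at Km (100uM); enzyme is 20nM. Values are scaled to 57 uM furafylline as maximal inhibition.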

[4] = Stat Signaling Pathway (AID 446; active means well fitted curve in either direction with a large enough effect, not every such curve was filed as active;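 further: ME-180 cervical cancer cells given 40 pM IL-6 alongside compound; SIE-controlled beta-lactamase reporter measured as 460/530 nm FRET emission ratio; on the % scale 0 is the no-effect control and ±100 the full control effect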); conditions: ME-180 SIE beta-lactamase reporter, IL-6 stimulated, 5 h; at 7.69 µM (top of the series) unless noted
Procedure, shortened: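 Overnight-plated ME-180 cells bearing a STAT Inducible Element beta-lactamase reporter; 5 h co-exposure to compound and 40 pM IL-6; values normalized to 300 pM IL-6 and 125 nM JAK inhibitor controls.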

[5] = target: Glucocorticoid receptor (Homo sapiens) (UniProt P04150); experiment: GR-EFC Redistribution (AID 451); conditions: CHO-K1 GR-EFC translocation, beta-gal luminescence, 2 h; further: potency means the concentration at half of the fitted maximal effect
Glucocorticoid receptor (Homo sapiens), sequence (P04150 whole entry, looked up, the tested form may be a part): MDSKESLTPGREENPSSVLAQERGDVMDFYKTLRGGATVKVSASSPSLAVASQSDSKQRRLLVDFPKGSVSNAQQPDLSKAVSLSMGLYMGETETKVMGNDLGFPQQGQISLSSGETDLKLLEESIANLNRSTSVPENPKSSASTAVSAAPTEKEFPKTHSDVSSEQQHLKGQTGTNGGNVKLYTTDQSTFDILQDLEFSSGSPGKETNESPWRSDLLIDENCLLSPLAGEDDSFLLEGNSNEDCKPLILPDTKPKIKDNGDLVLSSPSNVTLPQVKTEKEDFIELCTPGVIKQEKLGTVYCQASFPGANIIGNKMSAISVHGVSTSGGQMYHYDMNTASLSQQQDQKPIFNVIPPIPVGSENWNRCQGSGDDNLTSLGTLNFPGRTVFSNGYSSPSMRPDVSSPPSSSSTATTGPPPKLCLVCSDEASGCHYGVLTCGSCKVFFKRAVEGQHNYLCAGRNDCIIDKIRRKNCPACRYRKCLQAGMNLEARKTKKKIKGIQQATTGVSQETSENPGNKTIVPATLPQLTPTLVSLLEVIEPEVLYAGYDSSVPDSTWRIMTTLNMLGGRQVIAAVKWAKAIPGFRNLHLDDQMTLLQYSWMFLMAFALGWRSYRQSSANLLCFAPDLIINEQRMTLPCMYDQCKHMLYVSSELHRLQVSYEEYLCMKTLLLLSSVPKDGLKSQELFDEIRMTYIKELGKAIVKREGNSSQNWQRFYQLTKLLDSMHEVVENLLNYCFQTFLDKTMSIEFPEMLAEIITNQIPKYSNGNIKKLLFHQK
Procedure, shortened: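 Translocation of GR-ED fusion to nuclear EA restores b-gal, read by luminescence after 1 h room-temperature detection. Engineered CHO-K1 biosensor cells, 1,000/well, exposed 2 h at 37 C to titrations up to 46 uM final.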

[6] = target: Mitogen-activated protein kinase 10 (Mus musculus) (UniProt Q61831); experiment: JNK3 AlphaScreen Assay (AID 530; active means well fitted curve in either direction with a large enough effect, not every such curve was filed as active;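 further: kinase came from lysate of stimulated human HepG2 cells; signal reports phosphorylation of biotinylated GST-cJun 1-79 at Ser73 with 10 µM ATP; on the % scale 0 is the no-effect control and ±100 the full control effect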); conditions: JNK3 lysate, c-Jun phosphorylation; series mostly up to 57.1 µM
Procedure, shortened: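 qHTS titrations with 15 min compound pre-incubation before adding ATP (10 uM final). Read-out: AlphaScreen of Ser73-phosphorylated biotin-GST-cJun using HepG2 lysate JNK3 activated by IL-1β and TNFα.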

[7] = target: 3',5'-cyclic-AMP phosphodiesterase 4B (Homo sapiens) (UniProt Q07343); experiment: qHTS Assay for Inhibitors of PDE-IV (AID 607; active means well fitted activation curve with a large enough effect in the main read-out, with a control signal flat, not every such curve was filed as active; further: % of control where 0% means no effect); conditions: HEK293 ACTOne CNG channel cells, membrane potential fluorescence; series mostly up to 22.9 µM
3',5'-cyclic-AMP phosphodiesterase 4B (Homo sapiens), sequence (Q07343 whole entry, looked up): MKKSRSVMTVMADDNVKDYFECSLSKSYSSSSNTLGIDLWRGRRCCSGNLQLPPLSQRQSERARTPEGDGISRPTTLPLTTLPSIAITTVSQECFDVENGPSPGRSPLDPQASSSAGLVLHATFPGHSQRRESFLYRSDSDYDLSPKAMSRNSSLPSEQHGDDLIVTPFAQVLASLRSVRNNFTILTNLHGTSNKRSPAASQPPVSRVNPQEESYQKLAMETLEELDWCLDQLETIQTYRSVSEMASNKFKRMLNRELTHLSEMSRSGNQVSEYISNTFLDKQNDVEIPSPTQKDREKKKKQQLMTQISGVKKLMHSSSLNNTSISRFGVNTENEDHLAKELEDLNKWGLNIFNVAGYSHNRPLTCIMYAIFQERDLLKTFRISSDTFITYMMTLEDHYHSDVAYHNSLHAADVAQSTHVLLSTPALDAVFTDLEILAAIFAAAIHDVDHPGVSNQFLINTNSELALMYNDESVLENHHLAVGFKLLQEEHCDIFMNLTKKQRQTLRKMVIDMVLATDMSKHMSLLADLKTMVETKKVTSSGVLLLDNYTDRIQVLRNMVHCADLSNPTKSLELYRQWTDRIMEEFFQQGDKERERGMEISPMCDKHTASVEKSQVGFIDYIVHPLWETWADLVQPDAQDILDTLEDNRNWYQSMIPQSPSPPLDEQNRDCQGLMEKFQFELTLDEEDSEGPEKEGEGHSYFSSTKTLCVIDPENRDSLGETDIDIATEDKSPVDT
Procedure, shortened: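 Live HEK293 cells with a modified cyclic nucleotide-gated (CNG) channel report intracellular cAMP via membrane-potential dye fluorescence (ex 535/em 590 nm). Endogenous PDE-IV was targeted. Compounds were tested at up to 22.9 uM final; RO 20-1724 100 uM served as control.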

[8] = target: Cytochrome P450 2C19 (Homo sapiens) (UniProt P33261); experiment: qHTS Assay for Inhibitors and Substrates of Cytochrome P450 2C19 (AID 899; active means well fitted curve in the direction sought with a large enough effect; an effect the other way counts as inactive or inconclusive; further: nearly all actives have a fitted effect of over 60% in size; further: potency means the concentration at half of the fitted maximal effect); conditions: recombinant CYP2C19, luciferin-H EGE luminescence; series mostly up to 57.1 µM
Cytochrome P450 2C19 (Homo sapiens), sequence (P33261 whole entry, looked up): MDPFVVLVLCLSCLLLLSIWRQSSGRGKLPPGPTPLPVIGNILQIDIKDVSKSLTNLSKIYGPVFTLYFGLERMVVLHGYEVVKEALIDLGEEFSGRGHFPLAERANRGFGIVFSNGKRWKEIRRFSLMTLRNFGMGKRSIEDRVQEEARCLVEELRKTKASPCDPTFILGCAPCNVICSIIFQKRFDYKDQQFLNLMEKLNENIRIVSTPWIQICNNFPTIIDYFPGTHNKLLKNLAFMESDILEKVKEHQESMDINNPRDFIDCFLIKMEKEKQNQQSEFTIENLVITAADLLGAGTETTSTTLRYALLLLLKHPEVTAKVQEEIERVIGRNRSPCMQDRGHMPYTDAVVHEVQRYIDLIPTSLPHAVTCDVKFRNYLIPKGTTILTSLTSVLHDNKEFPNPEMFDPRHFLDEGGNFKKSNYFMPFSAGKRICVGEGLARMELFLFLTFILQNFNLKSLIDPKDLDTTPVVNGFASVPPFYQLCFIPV
Procedure, shortened: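 Luminescence readout of luciferin formed from 10uM Luciferin-H EGE (KM level) by 5 nM CYP2C19 in 50mM KPO4. 60 min NADPH-driven reaction at 37C after 10 min compound preincubation; data scaled to 57uM ketoconazole inhibition.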

[9] = qHTS Assay for Identification of Small Molecule Agonists for Hypoxia Response Element Signaling Pathway (AID 914; active means well fitted activation curve with a large enough effect in the signal ratio, with a control signal flat, not every such curve was filed as active; the % refers to the signal ratio; further: % of control where 0% means no effect); conditions: ME-180 (cervical carcinoma) HRE-bla reporter, beta-lactamase ratio, CoCl2, 17 h; activation: stronger effect = higher value
Procedure, shortened: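 qHTS titration; ME-180 HRE-bla cells; EC50 CoCl2 co-treatment, 17 h at 37 degrees Celsius; CCF4 dye, ex 405nm, em 460nm and 530nm; %Activity from ratio; AC50.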

[10] = qHTS Assay for Lipid Storage Modulators (AID 1519); conditions: Drosophila S3 cells, BODIPY lipid droplet/cell ratio, laser cytometry, cells loaded with oleic acid; for activity change, negative = inhibition: at 57.5 µM (top of the series)
Procedure, shortened: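 Cells seeded at 5,000 per well were treated with compounds over a concentration series and loaded with oleic acid (400 uM, as added). Lipid droplet fluorescence (488 nm excitation, 500-530 nm channel) was read by laser-scanning cytometry and normalized to 20 uM Triacsin C.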

[11] = Primary qHTS for small molecule stabilizers of the endoplasmic reticulum resident proteome: Secreted ER Calcium Modulated Protein (SERCaMP) assay (AID 1508630; active means well fitted curve in the direction sought with a large enough effect; an effect the other way counts as inactive or inconclusive; further: on the % scale 0 is the no-effect control and ±100 the full control effect); conditions: SH-SY5Y GLuc-SERCaMP (Gaussia luciferase released on ER calcium loss) secretion, thapsigargin, luminescence; series mostly up to 38.4 µM
Procedure, shortened: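 The SH-SY5Y reporter protocol was run at 3 concentrations up to 38.3 uM (primary) or 11 concentrations (follow-up): 16 h compound, 100 nM thapsigargin for 4 h, then extracellular luciferase luminescence.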

[12] = target: Cytochrome P450 2D6 (Homo sapiens) (UniProt P10635); experiment: qHTS Assay for Inhibitors and Substrates of Cytochrome P450 2D6 (AID 891; active means well fitted curve in the direction sought with a large enough effect; an effect the other way counts as inactive or inconclusive; further: potency means the concentration at half of the fitted maximal effect; nearly all actives have a fitted effect of over 60% in size); conditions: recombinant CYP2D6, luciferin-ME EGE luminescence; series mostly up to 57.1 µM
Cytochrome P450 2D6 (Homo sapiens), sequence (P10635 whole entry, looked up): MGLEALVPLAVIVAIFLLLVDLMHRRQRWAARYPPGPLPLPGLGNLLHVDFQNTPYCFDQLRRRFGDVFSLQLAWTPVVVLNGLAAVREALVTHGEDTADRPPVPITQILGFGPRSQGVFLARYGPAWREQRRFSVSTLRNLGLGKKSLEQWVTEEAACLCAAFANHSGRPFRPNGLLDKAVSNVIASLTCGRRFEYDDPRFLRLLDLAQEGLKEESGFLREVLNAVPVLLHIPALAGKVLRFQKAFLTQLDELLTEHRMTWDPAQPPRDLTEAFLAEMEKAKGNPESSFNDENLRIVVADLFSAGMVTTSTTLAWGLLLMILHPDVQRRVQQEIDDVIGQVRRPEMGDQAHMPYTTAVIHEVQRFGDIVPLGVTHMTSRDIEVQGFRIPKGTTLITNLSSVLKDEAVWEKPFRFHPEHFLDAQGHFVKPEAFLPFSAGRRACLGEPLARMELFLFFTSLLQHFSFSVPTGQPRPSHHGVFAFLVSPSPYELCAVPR
Procedure, shortened: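 Luminescent read-out of luciferin formed by 5 nM human CYP2D6 demethylating 30 uM Luciferin-ME EGE (Km level) over 60 min at room temperature after NADPH regeneration addition. Data normalized to full inhibition by 1.43 uM quinidine.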

[13] = target: Cytochrome P450 3A4 (Homo sapiens) (UniProt P08684); experiment: qHTS Assay for Activators of Cytochrome P450 3A4 (AID 885; active means well fitted curve in the direction sought with a large enough effect; an effect the other way counts as inactive or inconclusive; further: nearly all actives have a fitted effect of over 65% in size; further: potency means the concentration at half of the fitted maximal effect); conditions: recombinant CYP3A4, Luciferin-PPXE luminescence, 60 min; series mostly up to 57.1 µM
Cytochrome P450 3A4 (Homo sapiens), sequence (P08684 whole entry, looked up): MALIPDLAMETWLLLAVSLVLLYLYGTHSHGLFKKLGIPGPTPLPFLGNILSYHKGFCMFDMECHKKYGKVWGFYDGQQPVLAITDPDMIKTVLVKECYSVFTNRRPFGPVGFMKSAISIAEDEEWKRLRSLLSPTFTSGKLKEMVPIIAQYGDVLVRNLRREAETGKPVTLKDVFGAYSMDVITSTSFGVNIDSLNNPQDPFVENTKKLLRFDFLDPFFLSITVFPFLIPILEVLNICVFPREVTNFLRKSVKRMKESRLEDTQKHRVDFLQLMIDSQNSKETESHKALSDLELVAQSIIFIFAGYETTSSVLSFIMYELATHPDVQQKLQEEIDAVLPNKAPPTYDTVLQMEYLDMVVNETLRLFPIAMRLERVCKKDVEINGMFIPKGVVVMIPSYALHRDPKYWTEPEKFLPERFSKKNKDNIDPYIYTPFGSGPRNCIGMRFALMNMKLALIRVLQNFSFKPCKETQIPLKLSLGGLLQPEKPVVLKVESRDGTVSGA
Procedure, shortened: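 Using 20nM recombinant human CYP3A4 in potassium phosphate (200mM), substrate Luciferin-PPXE at 25uM, luminescent luciferin detection followed a 60-min RT NADPH reaction; data scaled to 57 uM ketoconazole.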

[14] = target: Cytochrome P450 3A4 (Homo sapiens) (UniProt P08684); experiment: qHTS Assay for Inhibitors and Substrates of Cytochrome P450 3A4 (AID 884; active means well fitted curve in the direction sought with a large enough effect; an effect the other way counts as inactive or inconclusive; further: on the % scale 0 is the no-effect control and ±100 the full control effect; nearly all actives have a fitted effect of over 50% in size); conditions: recombinant CYP3A4, Luciferin-PPXE luminescence; series mostly up to 57.1 µM
Procedure, shortened: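 Luminescent readout of luciferin produced by CYP3A4 (20 nM) dealkylation of Luciferin-PPXE, 25 uM (its KM). NADPH-driven reaction ran 60 min at RT after 10 min compound preincubation; data scaled to 57 uM ketoconazole as 100% inhibition.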

[15] = measured here: cell count channel max response
[16] = measured here: lipid channel max response

| Compound | Potency [1] | activity change, negative = inhibition [2] | Potency [3] | activity, negative = inhibition [4] | Potency [5] | Potency [6] | Potency [7] | Potency [8] | activation [9] | activity change, negative = inhibition [10] | max response [10, 15] [%] | max response [10, 16] [%] | outcome [11] | Potency [12] | Potency [13] | Potency [14] |
| --- | --- | --- | --- | --- | --- | --- | --- | --- | --- | --- | --- | --- | --- | --- | --- | --- |
| O=S(=O)(c1ccccc1)N1CCC2(CCCN(c3ccccn3)C2)CC1 | > 11.4 µM (inactive) | -6.83% (inactive) | 7.94 µM (active) | -6.34% (inactive) | > 46 µM (inactive) | inactive | inactive | 0.158 µM (active) | -11.6% (inactive) | 5.71% (inactive) | 17.9 | 25.4 | inactive | – | – | – |
| COc1ccccc1CN1CCC2(CC1)CCN(C(=O)c1cccn1C)CC2 | > 11.4 µM (inactive) | 6.08% (inactive) | inactive | -5.76% (inactive) | > 46 µM (inactive) | inactive | inactive | – | – | -1.94% (inactive) | 8.14 | 8.04 | inactive | 3.98 µM (active) | – | – |
| COc1ccccc1CN1CC2(CCN(C(=O)c3ccncc3)CC2)C1 | > 11.4 µM (inactive) | -0.483% (inactive) | inactive | -1.82% (inactive) | > 46 µM (inactive) | inactive | inactive | – | – | -2.12% (inactive) | -19.5 | -17.3 | inactive | 0.794 µM (active) | inactive | – |
| O=C(c1cccc(F)c1)N1CCC2(CCN(Cc3nccs3)CC2)CC1 | > 11.4 µM (inactive) | -8.17% (inactive) | 1.58 µM (active) | -0.835% (inactive) | > 46 µM (inactive) | – | – | 1.58 µM (active) | – | 6.34% (inactive) | 8.7 | 20.4 | inactive | – | 15.8 µM (active) | inactive |
| COc1ccccc1CN1CCCC2(CCN(C(=O)c3ccco3)CC2)C1 | > 11.4 µM (inactive) | -11.6% (inactive) | inactive | -1.13% (inactive) | > 46 µM (inactive) | inactive | inactive | – | – | 2.54% (inactive) | 5.74 | 11.8 | inactive | 2.51 µM (active) | inactive | – |
| N#Cc1ccc(CN2CCC3(CC2)CCN(C(=O)c2ccncc2)CC3)cc1 | > 11.4 µM (inactive) | 1.51% (inactive) | inactive | -3.87% (inactive) | > 46 µM (inactive) | inactive | inactive | – | – | 1.92% (inactive) | 15.7 | 18.7 | inactive | 6.31 µM (active) | inactive | – |
| COCC(=O)N1CCC2(CCCN(c3ncccn3)C2)CC1 | > 11.4 µM (inactive) | -5.71% (inactive) | inactive | -7.69% (inactive) | > 46 µM (inactive) | inactive | inactive | – | 11.9% (inactive) | 7.95% (inactive) | 9.8 | 21.8 | inactive | – | – | – |
| O=C(c1ccncc1)N1CCC2(CCN(Cc3ccccc3)CC2)CC1 | > 11.4 µM (inactive) | 3.68% (inactive) | inactive | -6.01% (inactive) | > 46 µM (inactive) | inactive | inactive | inactive | – | 3.67% (inactive) | 13.9 | 18.6 | inactive | – | inactive | – |
| COc1ccccc1CN1CCC2(CC1)CCN(C(=O)c1c(C)noc1C)CC2 | > 11.4 µM (inactive) | 4.81% (inactive) | inactive | -4.2% (inactive) | > 46 µM (inactive) | inactive | inactive | – | – | 1.42% (inactive) | 11.3 | 18.8 | inactive | 7.94 µM (active) | – | – |
| O=C(c1cc(C(F)(F)F)cc(C(F)(F)F)c1)N1CCC2(CCN(Cc3ccccc3)CC2)CC1 | > 11.4 µM (inactive) | 9.59% (inactive) | inactive | -1.85% (inactive) | > 46 µM (inactive) | inactive | inactive | – | 4.02% (inactive) | 2.31% (inactive) | 18.5 | 24.9 | inactive | – | – | – |
| N#Cc1cccc(NC(=O)N2CC3(CCN(C(=O)c4cc(C(F)(F)F)cc(C(F)(F)F)c4)CC3)C2)c1 | > 11.4 µM (inactive) | -13.9% (inactive) | 12.6 µM (active) | -7.2% (inactive) | > 46 µM (inactive) | inactive | inactive | 0.631 µM (active) | – | -0.946% (inactive) | 14 | 14.4 | inactive | – | inactive | – |
| COc1ccccc1CN1CCC2(CCNCC2)CC1 | > 11.4 µM (inactive) | -18.9% (inactive) | inactive | 6.24% (inactive) | > 46 µM (inactive) | inactive | inactive | – | – | -2.64% (inactive) | 1.08 | -0.266 | inactive | 0.0316 µM (active) | – | – |
| CC(C)CN1CCC2(CC1)CCN(C(=O)c1ccncc1)CC2 | > 11.4 µM (inactive) | -3.14% (inactive) | inactive | -5.7% (inactive) | > 46 µM (inactive) | inactive | inactive | – | – | 0.393% (inactive) | 14.2 | 14.7 | inactive | 3.98 µM (active) | inactive | – |
| COc1ccc(NC(=O)N2CCC3(CC2)CCN(S(C)(=O)=O)CC3)cc1 | > 11.4 µM (inactive) | -1.54% (inactive) | inactive | 2.59% (inactive) | > 46 µM (inactive) | inactive | inactive | 3.16 µM (active) | – | 8.18% (inactive) | 16.5 | 28.9 | inactive | – | – | – |
